From PubChem BioAssay AID463173 (ICCB-Longwood Screening Facility, Harvard Medical School, 2010)
In all, about 52,000 compounds went through this assay and about 4,300 (8.3%) were called active. No stated cut-off is given here; in the data, active means survival mostly below about 52% (no sharp cut-off); inactive means mostly above about 56%. The sample as a whole holds a higher share of actives than the screen did.

System: DeltatarO mutant
Assay: growth inhibition of S. aureus wild type versus tarO mutant, primary screen, teichoic acid synthesis inhibitors, RN4220, OD600 (AID 463173)
Details: OD600, 18 h, stronger effect = lower value, screened at 18.75 µg/mL (by protocol)

SMILES	survival
Cc1[nH]c2ccccc2c1C1(O)C(=O)N(Cc2ccc(Cl)cc2)c2ccccc21 (stereo unspecified)	29% (active)
CC(=O)N1CCCc2cc(S(=O)(=O)N3CCCC(C(=O)Nc4ccc(C)cc4C)C3)ccc21 (stereo unspecified)	71% (inactive)
CCOC(=O)c1ccccc1NC(=O)COc1ccccc1-c1nnc(-c2ccccc2)o1	49% (inactive)
COc1ccc(-c2nc(SCC(=O)NCC3CCCO3)c(-c3ccc(C)cc3)[nH]2)cc1OC (stereo unspecified)	66% (inactive)
O=C(O)c1ccc(NS(=O)(=O)c2ccc(Cl)c(C(=O)Nc3ccccc3)c2)cc1	73% (inactive)
CCCNc1c2c(nc3ccccc13)CC(C)(C)CC2=O	66% (inactive)
CCOc1ccc(CNC(=O)c2cc3ccccn3n2)cc1OC	74% (inactive)
COc1ccc(NC(=O)c2sc3nc(-c4cc5cccc(OC)c5oc4=O)[nH]c(=O)c3c2C)cc1	46% (inactive)
COc1cccc(C(=O)N2c3cc(C)ccc3C(C)(c3ccccc3)CC2(C)C)c1 (stereo unspecified)	1% (active)
CCOc1ccc(N2CC(c3nc4ccccc4n3Cc3ccccc3F)CC2=O)cc1 (stereo unspecified)	103% (inactive)
COc1ccc(C)cc1NC(=O)C1CCC(CNS(=O)(=O)c2ccc3c(c2)CCCC(=O)N3)CC1 (stereo unspecified)	67% (inactive)
CCCOc1cccc(C(=O)Nc2ccc(-c3nc4ccccc4o3)cc2)c1	77% (inactive)
Cc1cc2[nH]c(=O)c(=O)[nH]c2cc1S(=O)(=O)NCc1ccc(F)cc1	112% (inactive)
COc1ccc(-n2c(-c3ccccc3F)nc3c(cnn3-c3ccc(C)cc3)c2=O)cc1	80% (inactive)
CCOC(=O)C1CCN(C(=O)c2ccc3c(c2)sc2nc(-c4ccc(OCC)cc4)cn23)CC1	69% (inactive)
O=C(Nc1cccc(C(F)(F)F)c1)C1CCN(S(=O)(=O)c2cccc3nsnc23)CC1	81% (inactive)
COc1ccccc1OCCSc1nc(-c2ccc(C(C)(C)C)cc2)nc2cc(=O)[nH]n12	49% (inactive)
COc1ccc(NC(=O)Cn2ncc3c(C)n(Cc4cccc(Cl)c4)c(C)c3c2=O)cc1	92% (inactive)
N=c1n(CC(=O)O)c2ccccc2n1Cc1ccccc1	84% (inactive)
CCOc1cccc2cc(-c3nc4ccc(C(=O)O)cc4[nH]3)c(=O)oc12	69% (inactive)
O=C(NCn1nc(-c2ccccc2)nc1-c1ccccc1)c1cccnc1	67% (inactive)
O=C(Nc1cc(Cl)cc(Cl)c1)c1ccc(F)c(S(=O)(=O)N2CCN(c3ccccc3F)CC2)c1	84% (inactive)

SMILES	survival
O=C(COc1ccccc1)Nc1ccc(C(=O)OCc2cc(=O)n3nc(C4CC4)sc3n2)cc1	76% (inactive)
Cc1cc(C)cc(N(CC(=O)Nc2c(C)cc(C)cc2C)S(=O)(=O)c2c(C)nn(C)c2C)c1	-5% (active)
COc1ccc(CC(NC(C)=O)C(=O)N2CCN(C(=O)Nc3ccc(C#N)cc3)CC2)cc1 (stereo unspecified)	99% (inactive)
Cc1ccc(-c2nnc3ccccc3c2C(=O)Nc2ccc(C)c(F)c2)cc1	80% (inactive)
CCCC(=O)N1CC(=O)Nc2ccc(Cl)cc2C1c1ccc(F)cc1 (stereo unspecified)	50% (inactive)
Cc1ccc2onc(CC(=O)Nc3cccc(C(F)(F)F)c3)c2c1	54% (inactive)
Cc1ccc(OCC(=O)Nc2ccc(-c3nc4ccccc4o3)cc2)c(C)c1	63% (inactive)
Cc1sc2ncn(CC(=O)N(C)c3ccc(Br)cc3)c(=O)c2c1S(=O)(=O)N1CCC(C)CC1	70% (inactive)
O=C(Nc1nc2ccc(F)cc2s1)c1nc(SCc2ccccc2F)ncc1Cl	48% (inactive)
Cn1cc(C(=O)N2CCN(c3cccc(Cl)c3)CC2)c(=O)c2cc(S(=O)(=O)N3CCCC3)ccc21	128% (inactive)
CC1Cc2cc(S(=O)(=O)CCC(=O)Nc3ccccc3F)ccc2N1C(=O)C1CC1 (stereo unspecified)	100% (inactive)
Cc1ccc(CCNC(=O)c2ccc(CSCc3ccccc3C)o2)cc1	32% (active)
Cc1cccc(OC(=O)CSc2nnc(-c3ccc4c(c3)OCO4)o2)c1C	72% (inactive)
CC(=O)Nc1c(C(=O)Nc2ccccc2F)oc2ccccc12	119% (inactive)
COC(=O)c1ccccc1NC(=O)Cc1noc2ccc(C)cc12	39% (active)
COc1ccc(C(=O)Nc2nc(-c3nnn(-c4cc(OC)ccc4OC)c3C)ns2)cc1	109% (inactive)
CC1=CCC(C(=O)Nc2nc3ccccc3s2)C(C(=O)O)C1 (stereo unspecified)	49% (inactive)
CCOc1cc(CNc2ccc(O)cc2)cc(Cl)c1OCc1ccccc1	1% (active)
CCCCN(C)C(=O)c1ccc2c(c1)N(Cc1ccc(F)cc1)C(=O)c1ccccc1S2(=O)=O	118% (inactive)
O=C(Nc1sc2c(c1C(=O)NCc1ccco1)CCCC2)c1cc(=O)c2ccccc2o1	43% (active)
O=C(CCCn1c(=O)c2ccccc2n(CC(=O)Nc2cccc(Cl)c2)c1=O)NCc1ccc2c(c1)OCO2	76% (inactive)
CC(C)(C)c1ccc(OCc2nc3ccccc3n2CCOc2ccccc2)cc1	10% (active)

SMILES	survival
Cc1ccc(C(C)C)c(OCCn2cc(C(=O)c3ccco3)c3ccccc32)c1	35% (active)
CC(C)C(OC(=O)c1cc2occc2n1C(C)C)C(=O)NCC1CCCO1 (stereo unspecified)	67% (inactive)
Cc1ccc2c(c1)c1c3n2CCN(C(=O)c2ccc(C(F)(F)F)cc2)C3CCC1 (stereo unspecified)	44% (inactive)
CCc1ccc(CNC(=O)CCSCc2ccccc2F)cc1	96% (inactive)
O=C(Nc1ccc2nc(SCC(=O)N3CCOCC3)sc2c1)c1cccc(Br)c1	29% (active)
CC(=O)Nc1sc2c(c1C(N)=O)CCCC2	80% (inactive)
O=C(Nc1nnc(S(=O)(=O)N2CCCCCC2)s1)c1ccccc1Br	43% (active)
CCOc1ccc(C(=O)Nc2cccc(-c3nc4cc(Cl)cc(Cl)c4o3)c2)cc1	84% (inactive)
Cc1ccc(CCNC(=O)c2cc3sccc3n2Cc2ccc(F)cc2)cc1	87% (inactive)
Cc1ccc2c(c1)N(C(=O)CCC(=O)Nc1ccc(F)cc1F)CC(C)O2 (stereo unspecified)	56% (inactive)
CCOc1ccc(Nc2sc(C(=O)c3ccc(F)cc3)c(N)c2S(=O)(=O)c2ccc(C)cc2)cc1	52% (active)
COc1ccc(CC(=O)NCc2ccc3c(c2)CCN3C(=O)c2cccc(C)c2)cc1	-4% (active)
CSCCC(NS(=O)(=O)c1ccc2c(c1)oc(=O)n2C)C(=O)Nc1ccc(Cl)cc1 (stereo unspecified)	94% (inactive)
COc1cccc(C(=O)N2CCC(c3nc4ccccc4s3)CC2)c1	70% (inactive)
COc1cc(CN2CCc3nc(Nc4ccc5c(c4)OCCO5)ncc3C2)cc(OC)c1OC	91% (inactive)
Cc1ccccc1N(C)S(=O)(=O)c1nnc(NC(=O)c2ccccc2F)s1	27% (active)
CCc1cccc2sc(N3CCN(C(=O)C4CC4)CC3)nc12	94% (inactive)
CCc1nc2ccc(C(=O)NCCc3ccccc3OC)cc2nc1CC	73% (inactive)
CCOc1ccc(CNC(=O)c2ccc3c(Cl)c4c(nc3c2)CCCC4)cc1	75% (inactive)
COc1ccc(CCNC(=O)c2ccc3c(c2)CCN3S(=O)(=O)c2ccccc2)cc1	44% (active)
Cc1cc(-c2ccc(C)c(S(=O)(=O)Nc3cccc(C)n3)c2)on1	75% (inactive)
COc1ccc(NC(=O)C(Cc2ccccc2)n2cccc2)c(OC)c1 (stereo unspecified)	67% (inactive)

SMILES	survival
Cc1cc(OC(=O)c2cccs2)cc(OC(=O)c2cccs2)c1	99% (inactive)
Cc1cn2c(=O)cc(COc3ccc(Cl)cc3)nc2s1	53% (inactive)
COc1cc(Cl)c(S(=O)(=O)NCCc2c(C)[nH]c3c(C)cccc23)cc1Cl	57% (inactive)
CCN1CCN(c2ncnc3c2cnn3-c2ccc(C)cc2)CC1	101% (inactive)
COc1ccc(NC(=O)c2cnn(-c3ccc(F)cc3F)c2C2CCN(C(=O)OC(C)(C)C)CC2)cc1Cl	72% (inactive)
CCOC(=O)c1ccc(NC(=O)c2cnn(-c3ccc(C)cc3C)c2C2CCN(C(=O)OC(C)(C)C)CC2)cc1	93% (inactive)
COc1ccc(NC(=O)c2coc(C)c2)cc1	82% (inactive)
Cc1ccc(Cl)cc1NC(=O)COCc1cc(-c2ccco2)on1	83% (inactive)
CCCC(=O)N1CCCC(c2nc(-c3cccs3)no2)C1 (stereo unspecified)	107% (inactive)
Cc1cc(C)cc(NC(=O)CSc2nncn3c2cc2occc23)c1	46% (active)
Cc1ccc(CNC(=O)c2ccc3c(c2)N(Cc2cccc(C)c2)C(=O)CS3)cc1	46% (active)
CCOC(=O)C1CCCN(S(=O)(=O)c2cc(Br)cc3c2N(C(C)=O)CC3)C1 (stereo unspecified)	72% (inactive)
CCCSc1ncc(Cl)c(C(=O)Nc2ccc(S(=O)(=O)N(C)c3ccccc3)cc2)n1	54% (inactive)
Cc1ccc(C(=O)Nc2c(C)nc3ccccn3c2=O)cc1C	69% (inactive)
CCOc1ccc(Nc2c(S(=O)(=O)c3ccccc3)cnc3ccc(F)cc23)cc1	92% (inactive)
CCOC(=O)c1c(NC(=O)Cn2nnc3ccccc32)sc2c1CCC(C)C2 (stereo unspecified)	64% (inactive)
CCOC(=O)c1c(C)[nH]c(C)c1S(=O)(=O)NCC(=O)N1CCN(c2ccccc2F)CC1	76% (inactive)
CCc1ccc(-c2nn(-c3ccc(OC)cc3)c3c2cnc2ccc(OC)cc23)cc1	14% (active)
COc1cc(OC)c(N(C)C(=O)Cn2ncc3c([nH]c4ccccc43)c2=O)cc1Cl	91% (inactive)
Cc1ccc2nc(-c3cc(NC(=O)/C=C/c4ccccc4)ccc3Cl)oc2c1	68% (inactive)
